Measured values taken from PubChem BioAssay (Tox21).
Activity calls are given as the source filed them. Calls follow the shape of the dose curve; as a rule, active = well fitted curve in the direction sought with a large enough effect in the repeat runs; inconclusive = weak or mixed curves; inactive = flat fitted curve, though single readings scatter.

Assay: qHTS assay to test for compound auto fluorescence at 590 nm (red) in HepG2 cells (AID 720674)
Conditions: HepG2 autofluorescence, red 540/590 nm, 1 h; series mostly up to 91.3 µM
Text: U.S. Tox21 Program National Center for Advancing Translational Sciences [NCATS] NIH Chemical Genomics Center [NCGC] U.S. Environmental Protection Agency [EPA] National Institutes of Environmental Health Sciences [NIEHS] National Toxicology Program [NTP] U.S. Food and Drug Administration [FDA] Tox21 Assay Overview: Compound auto fluorescence often interferes with screening of the compound library against various biological targets and signaling pathways. Some of these compounds may have fluorophoric properties. Such properties may interfere with the assay outputs resulting in false positives and/or negatives. To decrease such complications and ensure the compound activities are relevant in terms of biological response, the Tox21 10K compound library was screened for auto fluorescence. From the fluorophores used as reporter signals in our screening assays, the auto fluorescence equivalencies of compounds against three fluorophores have been evaluated: Triamterene, Fluorescein and Rose Bengal sodium for blue, green and red fluorescence, respectively. The fluorescence intensities were measured using Excitation/Emission wavelengths at 405/460nm, 485/535nm and 540/590nm for blue, green and red labels, respectively. This assay includes the red fluorescence data.
Tox21 Assay Protocol Summary: 2,000 HepG2 cells in 5 uL of culture medium (MEM containing 10% FBS) per well were dispensed into black wall/clear bottom 1536-well plates using a Multidrop Combi Dispenser (ThermoFisher Scientific, Waltham, MA). The assay plates were incubated overnight at 37 C to allow cell attachment to the well bottom, followed by the transfer of 23 nL compound or DMSO vehicle by a pintool work station (Kalypsys , San Diego, CA). After the assay plates were incubated for 1 hr at 37 C and 5% CO2, fluorescence intensities in the assay plates were measured by an Envision (PerkinElmer, Shelton, CT) plate reader using three labels for measuring blue, green and red fluorescence at […] 460, 535 and 590 nm respectively.

Row | SMILES | outcome
1 | O=C(O)c1ccc(C(=O)O)c(C(=O)O)c1 | inactive
2 | CN/C(=C\[N+](=O)[O-])NCCSCc1csc(CN(C)C)n1 | inactive
3 | CC(=O)OC1CC(C)OC(C)O1 (stereo not given) | inactive
4 | C=CC(C)CCCC(C)(C)O (stereo not given) | inactive
5 | CC(C)OP(=O)(CP(=O)(OC(C)C)OC(C)C)OC(C)C | inactive
6 | O=C(O)c1ccc(S(=O)(=O)N(Cl)Cl)cc1 | inactive
7 | NCCN1CCNCC1 | inactive
8 | C=C(C)CNCC | inactive
9 | CCCCCCCCCCN | inactive
10 | CC1(C)OC[C@@H]2O[C@@]3(C(=O)O)OC(C)(C)O[C@H]3[C@@H]2O1 | inactive
11 | CCCCOC(=O)c1ccc(N)cc1 | inactive
12 | NCCNCCN | inactive
13 | CCCCCC(=O)O | inactive
14 | CC(C)=CCl | inactive
15 | CC(=O)OCc1ccco1 | inactive
16 | O=C1CCCC1 | inactive
17 | CCCCCCCC=O | inactive
18 | CC(=O)Oc1ccc(C)cc1 | inactive
19 | CNC(=S)N(C)C | inactive
20 | O=C1C(c2[nH]c3ccccc3c2O)=Nc2ccccc21 | inactive

Row | SMILES | outcome
21 | Cc1ccc(C(C)C)c(O)c1 | inactive
22 | O=C(O)c1cc2ccccc2cc1O | inactive
23 | C=CCCCCCCCCC(=O)O | inactive
24 | CCc1ccccc1CC | inactive
25 | CC(C)CCCCCCCOC(=O)CCCCC(=O)OCCCCCCCC(C)C | inactive
26 | O=C(O)CCCCCCCCC(=O)O | inactive
27 | CCCCCCO | inactive
28 | CSc1ccc(Cl)cc1 | inactive
29 | C=CCc1ccc(OC)c(OC)c1 | inactive
30 | CN(C)CCOC(=O)COc1ccc(Cl)cc1 | inactive
31 | Nc1ccc(Cl)c(N)c1 | inactive
32 | C[Si]1(C)O[Si](C)(C)O[Si](C)(C)O[Si](C)(C)O1 | inactive
33 | c1ccc2c(c1)Cc1ccccc1-2 | inactive
34 | Brc1ccc(Br)c(Br)c1 | inactive
35 | c1ccc(Oc2ccccc2)cc1 | inactive
36 | CC(C)(C#N)c1cc(Cn2cncn2)cc(C(C)(C)C#N)c1 | inactive
37 | CC(CCO)CC(C)(C)C (stereo not given) | inactive
38 | CCCCCCCCCCO | inactive
39 | CC1(C)NC(=O)NC1=O | inactive
40 | N#Cc1ccccc1 | inactive
